Laboratory results: PubChem BioAssay AID2783 (National Center for Advancing Translational Sciences (NCATS), 2010)
Inconclusive results are not listed. Calls come from the whole dose curve; as a rule, active = well fitted inhibition curve with a large enough effect in the polarisation, with a control signal flat (not every such curve was filed as active); inconclusive = small, poorly fitted or top-dose-only effect, or effect the other way, or a change in a side signal; inactive = no such curve, though single readings can be large or run the other way; the % refers to the polarisation.

target: Menin (Homo sapiens) (UniProt O00255); test: Confirmation of Inhibitors Targeting the Menin-MLL Interaction in MLL Related Leukemias: Competition With Fluorescein Labeled MLL-derived Peptide; details: Fluorescence polarization, fluorescein-MLL peptide displacement from menin; series mostly up to 100 µM; activity change, negative = inhibition: at the top concentration
% is set by controls: 0 for no effect and ±100 for the full control effect.

Menin (Homo sapiens), sequence (O00255 whole entry, looked up): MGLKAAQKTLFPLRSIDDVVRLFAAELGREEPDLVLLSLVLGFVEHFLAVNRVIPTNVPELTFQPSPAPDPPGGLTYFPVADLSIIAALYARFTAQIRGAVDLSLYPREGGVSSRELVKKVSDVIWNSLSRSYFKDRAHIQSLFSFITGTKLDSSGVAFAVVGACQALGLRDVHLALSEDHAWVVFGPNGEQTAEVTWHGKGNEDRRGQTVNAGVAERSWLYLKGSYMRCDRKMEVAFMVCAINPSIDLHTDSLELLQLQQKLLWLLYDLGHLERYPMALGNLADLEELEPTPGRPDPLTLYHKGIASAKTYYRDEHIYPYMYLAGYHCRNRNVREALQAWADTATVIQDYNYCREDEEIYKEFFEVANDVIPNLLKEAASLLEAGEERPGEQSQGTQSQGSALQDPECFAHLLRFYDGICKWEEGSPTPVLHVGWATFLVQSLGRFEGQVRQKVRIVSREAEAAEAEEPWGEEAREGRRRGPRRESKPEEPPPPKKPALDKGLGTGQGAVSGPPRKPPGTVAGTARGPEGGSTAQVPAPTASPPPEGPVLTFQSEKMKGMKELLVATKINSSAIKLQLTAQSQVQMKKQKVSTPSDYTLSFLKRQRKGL

Activity change, negative = inhibition, inactive:
CN1[C@H](CC(=O)c2ccccc2)CCC[C@H]1C[C@@H](O)c1ccccc1 -0.812% [at 288 µM]
O=C(/C=C/c1ccccc1)c1cccs1 -28.1% [at 288 µM]
CCOC(=O)N1CCN(CC(=O)N2c3ccccc3Sc3ccccc32)CC1 8.87%
O=C(N/N=C/c1cn(-c2ccccc2)nc1-c1cc2ccccc2o1)c1ccccc1Br -4.27%
O=C(NC(=S)N1CCCc2ccccc21)c1ccc([N+](=O)[O-])cc1 -11.5%
CCC(=O)Nc1ccc(-c2cc(-c3ccccc3)nc(-c3ccc(NC(=O)CC)cc3)n2)cc1 6.74% [at 288 µM]
O=C(Cn1c(=O)c2c3c(sc2n(Cc2ccccc2)c1=O)CCCC3)NCCO 2.27% [at 288 µM]
COc1ccc(NC(=O)NC2(C(=O)N3CCOCC3)CCCCC2)cc1 1.56%
Cc1ccc(-c2csc(NC(=O)c3ccc(S(=O)(=O)N4CCc5ccccc54)cc3)n2)cc1 -0.485%
CN1C[C@@H]2C[C@H]1CN2c1cc2c(cc1F)c(=O)c(C(=O)O)cn2C1CC1 -17.6%
COc1ccc(CNC(=O)C(c2ccc(O)cc2)N(Cc2ccco2)C(=O)c2snc(C(N)=O)c2N)cc1 (stereo not drawn) -21.4%
CCCCCC1CCC(C(=O)NCCN2CCOCC2)CC1 (stereo not drawn) -20.4%
Cc1c(C(=O)OCC(=O)Nc2ccc(S(N)(=O)=O)cc2)oc2c1ccc1ccccc12 16.6%
Clc1ccc(-c2nnc(-c3ccccc3)nc2-c2c[nH]c3ccccc23)cc1 -4.02%
Cn1ncc2c(N3CCCCC3)nc(NCCCO)nc21 -12.3%
CC(Sc1nnc(Nc2ccccc2)s1)C(=O)Nc1nc(-c2ccccc2)cs1 (stereo not drawn) 7.12%
CCOC(=O)C1CCN(CC(O)COCc2ccccc2)CC1 (stereo not drawn) -2.6% [at 288 µM]
CC(CC(=O)Nc1nc2ccccc2[nH]1)n1ccnc1 (stereo not drawn) -18.8%
Cc1ccc(C2=NN(C(=O)c3ccccc3F)C(c3ccccc3F)C2)cc1 (stereo not drawn) 1.79% [at 288 µM]
O=C(NC(=S)Nc1ccccc1)c1cc(-c2ccccc2)nc2ccccc12 -1.95% [at 288 µM]
COc1cccc(OC)c1NC(=O)CN1CCN(C)CC1 -13.1%
CCn1cnc2c1c(=O)n(CC(=O)O)c(=O)n2Cc1ccccc1 -2.36% [at 288 µM]
CC(=O)N1c2ccccc2C2(O)N=C(C)SC12 (stereo not drawn) -1.79% [at 288 µM]
COc1cc2c(cc1NC(=S)NC(=O)c1c(OC)cccc1OC)oc1ccccc12 -15%
COC(=O)c1ccccc1NC1=C/C(=N\S(=O)(=O)c2ccc(C(=O)O)cc2)c2ccccc2C1=O -16% [at 288 µM]
O=C(Nc1cccn(Cc2c(Cl)cccc2Cl)c1=O)c1c(Cl)cccc1Cl 15.9% [at 288 µM]
COc1ccccc1NS(=O)(=O)c1cc(NC(=O)Nc2ccccc2)ccc1N1CCCCC1 -15.4%
Cc1nc(N2CCN(C)CC2)c2c3c(sc2n1)CCCC3 -3.53%
Cc1nc2oc3c(NCC4CCCO4)ncnc3c2c2c1COC(C)(C)C2 (stereo not drawn) -1.23%
CCc1oc2ccccc2c1C(=O)c1cc(Br)c(O)c(Br)c1 -17.9%
COc1cccc(-c2nn(-c3ccccc3)cc2/C=C\C(=O)c2cccs2)c1 -5.34%
O=C(CSc1nnc(-c2c[nH]c3ccccc23)o1)c1ccc(-c2ccccc2)cc1 3.72%
Cc1ccc(C#CC(C)(O)C(C)(C)C)cn1 (stereo not drawn) -0.647%
